Compounds with a hit are over-represented: about 3.1% of the library has one in this group of screens.
RAD52 anneal inh = blocks human RAD52 DNA annealing | P43351 | recombinant RAD52 DNA annealing, FRET fluorescence | inhibition, % at 18.7 µM | actives 0.46% (n = 360,000) | AID 651710;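 active means every replicate showing at least 50% inhibition; inconclusive means mean inhibition at least 50% but not in every replicate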
Target sequence (P43351 whole entry, looked up): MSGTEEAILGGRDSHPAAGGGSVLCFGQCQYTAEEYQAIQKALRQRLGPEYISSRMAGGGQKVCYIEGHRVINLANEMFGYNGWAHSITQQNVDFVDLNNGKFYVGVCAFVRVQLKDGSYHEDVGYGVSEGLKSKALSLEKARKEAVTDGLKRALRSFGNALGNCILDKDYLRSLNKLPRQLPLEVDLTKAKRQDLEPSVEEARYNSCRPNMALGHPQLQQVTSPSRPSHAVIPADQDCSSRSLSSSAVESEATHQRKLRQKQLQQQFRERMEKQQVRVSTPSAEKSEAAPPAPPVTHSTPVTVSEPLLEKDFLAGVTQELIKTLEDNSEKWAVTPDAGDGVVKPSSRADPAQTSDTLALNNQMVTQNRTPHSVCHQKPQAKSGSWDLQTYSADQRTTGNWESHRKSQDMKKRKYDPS
INS-1E GSIS act = GLuc luminescence reporter in INS-1E cells, primary screen for activators of glucose-dependent secretion of insulin. INS-1E GLuc reporter insulin secretion, 2-3 h. activation, % at 16.6 µM. actives 0.61% (n = 370,000);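 active means lowest replicate activation of at least 40%, so every replicate reaches that level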;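 further: 0% = median of neutral control wells and 100% = median of IBMX positive control wells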
DENV2 CPE rescue = inhibitors of DENV2 cytopathic effect; CPE inhibition, % at 9.99 µM; DENV2-infected cells, cytopathic effect rescue, plate reader; actives 1.7% (n = 350,000); in the data active means CPE inhibition above about 20%, passing the limit was not always enough; inconclusive means no clear call, values can overlap the other calls; tested in BHK-21 cells;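 further: 0% = median of neutral control wells and 100% = median of positive control wells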
RAD54 inh = RAD54 (human) branch migration inhibition. Q92698. RAD54 Holliday junction branch migration, FAM/BHQ fluorescence. inhibition, % at 10.4 µM. actives 0.14% (n = 360,000). AID 602329;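 active means mean normalized replicate activity at least 40 and at least half of replicates scoring 40 or more; inconclusive means only one of the two criteria met; inactive means mean below 40 and under half of replicates reaching 40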;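 further: 0% = median of neutral control wells and 100% = median of positive control wells; inhibitors cause a drop in the FAM fluorescence signal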
dFosB act = activators of mouse delta FosB homodimer | purified delta FosB, TAMRA-CDK5 oligo fluorescence polarization; percent of positive-control signal above neutral wells | activation, % at 25 µM | P13346 | AID 493131 | actives 0.99% (n = 340,000);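 active means mean activation above about 17%, with every replicate also reaching it, limit read from the data, passing the limit was not always enough; inconclusive means only one of the two conditions met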
MLL AF4-AF9 inh = blocks AF4 peptide binding to human AF9; AlphaScreen, biotin-AF4 peptide binding to FLAG-AF9; inhibition, % at 10 µM; P42568; actives 0.47% (n = 350,000);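 active means every replicate reaching a set inhibition limit, whatever the replicate mean, cut at about 25% in these data; inconclusive means mean inhibition reaches that limit but some replicates miss it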;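 further: 0% = plate neutral control median and 100% = total signal loss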
* marks the source's active call; other numbers are inactive results; ? = inconclusive; nt = not tested or not shown; ! = not active in a repeat.

SMILES	RAD52 anneal inh	INS-1E GSIS act	DENV2 CPE rescue	RAD54 inh	dFosB act	MLL AF4-AF9 inh
O=C(C[C@H]1C=C[C@@H](NC(=O)C2CCC2)[C@@H](CO)O1)NCC1CC1	-1.5	8.5	58.4*	-0.1	nt	-2.3
O=C(C[C@@H]1C[C@H]2c3cc(NC(=O)Cc4ccncc4)ccc3O[C@H]2[C@H](CO)O1)NCCN1CCCCC1	19.1	12.9	?	-21.0	nt	8.6
NC(=O)c1ccsc1NC(=O)c1ccc(S(=O)(=O)N2CCCC2)cc1	-13.4	-10.9	5.7	-8.0	-23.6	2.1
Cc1ccc(-c2csc(NCCn3c(C)nc4cc(C(F)(F)F)ccc43)n2)cc1	4.9	-3.9	45.0*	2.0	-2.2	3.6
Nn1c(C2CCCCC2)nc2ccccc2c1=O	-7.0	50.3*	2.2	-2.8	-2.8	2.6
CN(C)C(=O)[C@@H]1[C@@H](CO)[C@@H]2Cn3c(ccc(C4=CCCC4)c3=O)[C@H]1N2S(=O)(=O)c1cn(C)cn1	-9.9	15.9	22.3*	-6.4	nt	-1.9
CCCCSc1nc2c(cnn2-c2ccc(C)c(C)c2)c(=O)[nH]1	-0.3	nt	50.4*	-2.4	-7.2	0.3
COc1ccc2c3c(n(C)c2c1)[C@H](CO)N(C(=O)c1ccccc1)CC31CN(Cc2ccccc2OC)C1	nt	3.0	-3.3	nt	nt	44.5*
O=C(Nc1ccccc1C(=O)NCc1cccnc1)c1ccccc1Cl	0.7	18.9	63.6*	4.4	-3.5	0.6
O=C(C1CC1)N1C[C@@H]2N[C@H](C1)C2c1ccc(-c2cccc(F)c2)cc1 (stereo partly drawn)	nt	4.5	59.1*!	nt	nt	nt
COc1ccc(S(=O)(=O)N2CCCCN3[C@H](CO)[C@H](c4ccc(C5=CCCC5)cc4)[C@H]3C2)cc1	nt	-0.2	nt	6.3	nt	nt
C[C@@H]1CN([C@H](C)CO)C(=O)c2cccc(NC(=O)c3ccc(-c4nccs4)cc3)c2O[C@@H]1CN(C)C(=O)Nc1ccc(F)cc1	-19.5	-4.6	62.9*	3.1	nt	-6.8
C[C@H](CO)N1C[C@H](C)[C@@H](CN(C)C(=O)Nc2cccc3ccccc23)Oc2c(NC(=O)Nc3cccc4ccccc34)cccc2C1=O	3.5	-5.1	-2.2	3.5	nt	2.9
CC(=O)NS(=O)(=O)c1ccc(NC(=O)/C=C/c2cn(-c3ccccc3)nc2-c2ccccc2)cc1	-16.4	-11.0	nt	-10.6	-51.0	-7.4
C[C@H](CO)N1C[C@H](C)[C@H](CN(C)C(=O)Nc2ccc(F)cc2)Oc2c(NC(=O)Nc3cccc4ccccc34)cccc2C1=O	2.1	-24.7	41.6*	-12.2	nt	6.2
O=C(N[C@H]1C=C[C@@H](CC(=O)N2CCOCC2)O[C@@H]1CO)c1cccc(F)c1	-10.9	3.5	0.6	1.5	nt	-0.9
O=C(C1CCC1)N1CC2(C1)[C@@H](c1ccccc1)[C@@H](CO)N2Cc1ccc(Cl)cc1	66.7*	-4.0	15.6	nt	nt	3.6
O=C1CSC(c2cccc(O)c2)N1Cc1ccccc1 (stereo not drawn)	-13.4	41.9*	7.1	nt	-6.1	1.6
O=C(CSc1n[nH]c(=O)n1C1CC1)c1ccc(F)cc1	-4.9	3.3	9.0	-9.4	nt	1.2
CC(C)[C@H]1COCc2cn(nn2)CCC[C@H](C)C(=O)N1	nt	8.3	nt	nt	nt	nt
O=C(/C=C\c1cn(-c2ccccc2)nc1-c1ccccc1)Nc1nccs1	nt	46.8*	nt	nt	-0.1	nt
O=c1[nH]c2cc(Cl)c(Br)cc2o1	-5.7	nt	157.3*	-4.0	-2.2	-1.4
COc1cccc(C(=O)OC2CCCN(C)C2)c1 (stereo not drawn)	nt	12.7	nt	-5.7	4.1	nt
O=C(CO/N=C/c1c(Cl)cccc1Cl)NNC(=O)c1ccc(Cl)cc1	2.0	-1.9	-1.7	0.2	-0.4	-7.2
COc1ccc(NC(=O)N(C)C[C@@H]2Oc3cc(C#CCN(C)C)ccc3S(=O)(=O)N([C@@H](C)CO)C[C@@H]2C)cc1	8.9	-0.8	10.4	-3.4	nt	5.7
SMILES	RAD52 anneal inh	INS-1E GSIS act	DENV2 CPE rescue	RAD54 inh	dFosB act	MLL AF4-AF9 inh
C[C@H](CO)N1C[C@H](C)[C@@H](CN(C)CC2CCCC2)Oc2ncc(C#C[C@@H](C)O)cc2C1=O	-1.8	12.0	-1.7	-5.4	nt	-2.2
COc1ccc(-c2cnc3c(c2)C(=O)N([C@H](C)CO)C[C@@H](C)[C@@H](CN(C)C(=O)CN(C)C)O3)cc1	-17.0	18.0	-1.6	7.9	nt	-2.7
CCCNC(=O)C1(C)CCN(C(=O)c2cccc(OC(F)(F)F)c2)C1 (stereo not drawn)	-5.5	17.8	5.3	1.1	nt	-3.7
CCCn1nc2cc(C(=O)NCc3ccc4c(c3)OCO4)ccc2c1OCC	-12.7	-6.0	-2.1	-8.9	-6.1	0.0
COc1cc(/C=C2\SC(=S)N(CC(=O)Nc3ccc(O)cc3)C2=O)cc(OC)c1OC	-13.9	-5.4	2.2	nt	17.8*	2.3
COc1ccc(S(=O)(=O)N(C)C[C@@H]2OCc3cnnn3CCCC(=O)N([C@@H](C)CO)C[C@H]2C)cc1	-15.6	0.4	27.9*!	-6.5	nt	-0.9
Cc1noc(C)c1NC(=O)N(C)C[C@H]1OCCCC[C@H](C)Oc2ccc(NS(=O)(=O)c3c(C)noc3C)cc2C(=O)N([C@H](C)CO)C[C@@H]1C	5.2	8.8	34.1*	-21.2	nt	0.2
C[C@@H]1CCCCO[C@H](CN(C)C(=O)Nc2ccc3c(c2)OCO3)[C@H](C)CN([C@@H](C)CO)C(=O)c2cc(NS(C)(=O)=O)ccc2O1	1.0	3.0	-6.8	-1.8	nt	0.0
COc1ccc(-c2cnnn2-c2ccc(NC(=O)c3ccco3)cc2)cc1OC	nt	nt	nt	2.6	-0.3	nt
CN1CCCCN2[C@@H](CO)[C@@H](c3ccc(C#Cc4ccccc4F)cc3)[C@@H]2C1	70.8*	-18.8	-25.2	10.9	nt	16.6
C[C@@H]1CCCCO[C@H](CN(C)C(=O)Nc2ccccc2)[C@H](C)CN([C@@H](C)CO)C(=O)c2cc(NS(=O)(=O)c3cccs3)ccc2O1	19.2	-28.1	-6.4	5.9	nt	2.5
CCCc1ccc2c(C)cccc2n1	-6.2	18.2	-5.1	nt	nt	-0.7
CN(C)CCCNC(=O)C[C@@H]1CC[C@H]2[C@@H](COC[C@H](O)CN2CC2CCCCC2)O1	64.7*	13.3	?	nt	nt	-0.4
COCC(=O)N1CCC2(CC1)CN(C(=O)Nc1ccccc1F)[C@H](CO)c1[nH]c3cc(OC)ccc3c12	6.8	12.5	25.0*	nt	nt	0.1
CCCNC(=O)NC[C@H]1[C@@H](c2ccc(C3=CCCC3)cc2)[C@H](CO)N1C(=O)CC	-6.8	-3.7	-1.7	3.9	nt	-1.3
O=C(NCc1ccccc1)C1=C[C@@H](C2CC2)C[C@@H](OCc2ccc(CO)cc2)O1	5.9	nt	26.1*!	-1.7	3.3	1.1
CO[C@@H]1CN(C)C(=O)c2ccc(NC(=O)C3CC3)cc2OC[C@@H](C)N(C(=O)c2ccccn2)C[C@H]1C	-3.5	6.7	19.9	nt	nt	-2.4
c1cc2ccc3ccc(-n4cnnn4)c4ccc(c1)c2c34	nt	nt	nt	-0.1	25.1*	nt

Screens deposited in PubChem BioAssay by Broad Institute.
